This note sets out measurements from PubChem BioAssay (NCI).

This is part of a sample that, as a whole, favours compounds with a hit. Of some 83,000 tested, about 20% had one in any assay.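 Interpretation: 100, growth as untreated; towards 0, rising growth inhibition; 0, no net growth; 0 to -100, cell death. Compounds scoring below 10 were considered active.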 Unmarked numbers belong to inactive results. The source made the active and inactive calls.

The subject of this experiment is COLO 205 colon. Briefly: NCI-60 one-dose screen, 48 h (100 = growth as untreated, 0 = no growth, -100 = all killed). As to conditions: 10 µM unless noted. Here is the method:
Cells are grown in 96 well plates and exposed to the test compound for 48 hours. Compounds are tested at a single concentration, which is 10^-5 M for most compounds. The reported endpoint is percent growth (GI% or GIPRCNT), where numbers from 0 - 100% represent growth inhibition, and numbers from -100% - 0 represent cell death. For example, a value of 40 represents 60% growth inhibition. A value of 0 means no net growth occurred over the course of the experiment. A value of -40 indicates 40% of cells at the beginning of the experiment died by the end of the experiment. A value of -100 means all cells are dead at the end of the experiment.
NCI-60 Human Tumor Cell Lines Screen was performed using the standard one-dose NCI protocol, which is described in more detail at https://dtp.cancer.gov/discovery_development/nci-60/default.htm.
Compounds with GIPRCNT values below 10 were considered active. Activity score was based on GIPRCNT using the following formula: […]
Score is 0 for GIPRCNT values of 100 or above, 50 for GIPRCNT values of 0, and 100 for GIPRCNT values of -100.
`CCc1c(C)c2cc3c(c(C)c2oc1=O)OCC(=O)N3`: the growth was 83%.

As for `CCOC(=O)NNc1nncc2ccccc12`, the growth is 105%.

Take `O=C(NCCNc1nccc(-c2c(-c3cccc(O)c3)nc3sccn23)n1)Nc1cc(C(F)(F)F)cc(C(F)(F)F)c1`: the growth was 45.1%.

Regarding `O=c1c(-c2ccc3c(c2)OCO3)coc2c(CO)c(O)ccc12`, the growth is 113%.

As for `Cc1cn(C2CC(N=[N+]=[N-])C(COP(=O)(O)OP(=O)(O)OP(=O)(O)O)O2)c(=O)[nH]c1=O` (stereo not given), the growth was 119%.

`CC/C(=C(\CC)c1ccc(OCCN(CC)CC)cc1)c1ccc(OCCN(CC)CC)cc1`: the growth was 4.87% (active).

As for `CC(C)C1(C(C)C)NC(=O)NC1=O`, the growth was 117%.

For `CCNC(=O)Oc1ccc(/C(=C(/CC)Cc2ccccc2)c2ccc(OCCN3CCOCC3)cc2)cc1`, the growth was 50.9%.

Take `CC(C)CCC[C@@H](C)[C@H]1CC[C@H]2[C@@H]3CC=C4N(c5ccccc5)C(=O)CC[C@]4(C)[C@H]3CC[C@]12C`: the growth is 97.9%.

With `COc1ccccc1P(c1ccccc1OC)c1ccccc1OC`, the growth is 87.1%.

Consider `CN1C(=O)C2(SCC(C(=O)NCC(=O)OC(C)(C)C)N2C(=O)C2CCCCC2)c2ccccc21` (stereo not given), for which the growth was 99.9%.

Regarding `COc1cc(C(=O)N2CCN(C(=O)c3cc(OC)c(OCc4ccccc4)cc3N)CC2)c(N)cc1OCc1ccccc1`, the growth is 115%.

In the case of `CC(=O)N1N=C(CCC(=O)c2nc3ccc([N+](=O)[O-])cc3[nH]2)OC1c1ccc(O)cc1` (stereo not given), the growth is 92.3%.

As for `O=C(NNC(=O)c1ccc([N+](=O)[O-])cc1)c1ccc([N+](=O)[O-])cc1`, the growth is 115%.

Take `CCc1cccc(C)c1NC(=O)c1sc2nc3c(cc2c1N)CCCCC3`: the growth is 7.73% (active).

Consider `C#C[C@@]1(O)[C@@H](CO)O[C@@H](n2cc(Br)c3c(Cl)ccnc32)[C@@H]1O`, for which the growth is 17.2%.

As for `CC(=O)N1N=C2N(Cc3ccccc3)C(=O)c3c(sc4c3CCCC4)N2C1c1cn(-c2ccccc2)nc1-c1ccc(Cl)cc1` (stereo not given), the growth was 101%.

As to `O=C(Nc1ccc(-n2cc(-c3ccncc3)c(-c3ccc(O)c(Cl)c3)n2)cc1)Nc1cc(C(F)(F)F)cc(C(F)(F)F)c1`, the growth is 28.6%.

For `COc1ccc(C(=O)NC(=O)Nc2ccc3c(c2)NC(=O)/C3=C\c2[nH]c(C)c(CCC(=O)O)c2C)c(F)c1`, the growth was 37.5%.

`CN(CCNCc1ccccn1)CCNCc1ccccn1`: the growth is -5.61% (active).

Consider `CCN(CC)CCNCC(O)Cc1ccc(OC)cc1` (stereo not given), for which the growth was 111%.

As for `CN(C)c1ccc(/C=N/n2c(-c3cc(F)c(Cl)cc3Cl)nn(CN3CCOCC3)c2=S)cc1`, the growth is 108%.

In the case of `CCOc1ccc(-n2c(-c3cc(OC)c(OC)c(OC)c3)nnc2-c2ccc(OC)cc2N)cc1`, the growth was 51%.

Turning to `CCCCN(CCCC)c1ccc(C(=N)c2ccc(N(C)C)cc2)cc1`, the growth was -93.8% (active).

Consider `COc1cc(NC(C)CCCN2C(=O)c3ccccc3C2=O)c2nc(C)ccc2c1OC` (stereo not given), for which the growth is 99.3%.

Take `COc1ccccc1C(OC(C)=O)OC(C)=O`: the growth was 110%.

As to `Fc1ccc(/C=N/n2c(-c3cc(Cl)cc(Cl)c3Cl)nn(CNc3ccc(Cl)nn3)c2=S)cc1`, the growth was 100%.

For `CCC1S/C(=N\N=C(/C)c2cc3ccccc3o2)N(c2ccccc2)C1=O` (stereo not given), the growth was 123%.

Consider `COC(=O)c1oc2c(C(C)=O)c(OCCN3CCCCC3)ccc2c1C`, for which the growth is 130%.

As for `Cc1cc[n+](CCCC[n+]2ccc(C)cc2)cc1`, the growth was 110%.

As to `CC(C)Cn1cnc2c3ccccc3nc(NCn3nc(-c4cc(Cl)cc(Cl)c4Cl)oc3=S)c21`, the growth was 97.5%.

As for `C=CCn1c(SCC(=O)Nc2ccc(/C(C)=N\O)cc2)nnc1-c1cc(-c2ccc(OC)cc2)nc2ccccc12`, the growth was 19.2%.

With `Cc1c(C(C)(C)C)cc(C(C)(C)C)c2c1CN(C)CO2`, the growth is 105%.

In the case of `CCn1c(C)nc([N+](=O)[O-])c1Sc1nc(N)nc2nc[nH]c12`, the growth is 67.9%.

As to `O=C(COc1ccc(Cl)cc1)N1CCN(Cc2ccc3c(c2)OCO3)CC1`, the growth was 96.1%.

In the case of `Cc1ccc(=O)n(-c2ccc(Br)cc2F)c1`, the growth is 110%.

On to `COc1cc2c(/C=C3/C(=O)Nc4ccc(O)cc43)c(Cl)n(Cc3cc(OC)c(OC)c(OC)c3)c2cc1C`, for which the growth is 4.15% (active).

With `CC(C)(C)C(=O)Nc1nc2c(s1)CCc1ccn(S(=O)(=O)c3ccccc3)c1-2`, the growth was 112%.

Regarding `CC(=O)O[C@@H]1[C@@H](OC(C)=O)[C@H](OC(C)=O)CO[C@H]1Nc1cccc2ccccc12`, the growth was 99.7%.

Regarding `O=C1OC(N(Cc2ccc(Cl)cc2)c2ccccc2)c2ccccc21` (stereo not given), the growth is 104%.
